The nature of assay [1]: qHTS profiling for inhibitors of Plasmodium falciparum proliferation (AID 504749). Further: nearly all actives have a fitted effect of over 60% in size.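 On activity, negative = inhibition: 0% = DMSO vehicle and full inhibition = artemisinin control.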 The note with it: P. falciparum in erythrocytes, SYBR Green DNA, 72 h. The procedure, abridged:
(§1)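 Each compound contacts P. falciparum-infected red blood cells for 72 h at 37 C; lysis buffer (Tris, EDTA, saponin, Triton X, SYBR Green I) is added and fluorescence measured next morning; values normalized to controls.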
On the technique in general: In qHTS, concentration-response curves come from the screen itself.

For assay [2], the system named is 3D7. The description is as above. The note with it: P. falciparum in erythrocytes, SYBR Green DNA, 72 h; series mostly up to 28.7 µM. Summed up: as §1
The test system of assay [3] is 7G8. The assay is described as above. As to conditions: P. falciparum in erythrocytes, SYBR Green DNA, 72 h; series mostly up to 28.7 µM. The procedure, abridged: as §1
For assay [4], the system named is AA1029. The assay is described as above. As to conditions: P. falciparum in erythrocytes, SYBR Green DNA, 72 h; series mostly up to 28.7 µM. Summed up:
as §1

Where [5] appears, read: at 28.7 µM (top of the series), parasite line A.
The mark [6] stands for this setting: at 28.7 µM (top of the series), parasite line B.
Where [7] appears, read: at 12.8 µM (top of the series), parasite line A.
The mark [8] stands for this setting: at 12.8 µM (top of the series), parasite line B.

Where “and” joins values, the source holds several entries; their conditions need not be identical. Identical values can stand only once. Inconclusive results are not listed. Unmarked numbers belong to inactive results. Calls of active or inactive are those of the source. The call rests on the fitted dose curve; in most records, active means well fitted inhibition curve with a large enough effect; inconclusive means small, poorly fitted or top-dose-only effect; inactive means flat fitted curve, though single readings scatter.
Potency means the concentration at half of the fitted maximal effect.

`O=C(OCc1ccccc1)c1ccccc1`: the activity, negative = inhibition in assay [1] (setting [5]) was -9.71%; in assay [1] (setting [6]) it was -8.05%. Besides, the Potency result in assay [2], in assay [3] and in assay [4] was “inactive” in each case.
As for `Cc1ccccc1CNc1ncnc2c1ncn2C1OC(CO)C(O)C1O` (stereo not drawn), the activity, negative = inhibition was 17.8% in assay [1] (setting [5]) and -2% in assay [1] (setting [6]). The Potency result in assay [2], in assay [3] and in assay [4] was “inactive” each time.
`O=C(O)Cc1ccc(-c2ccccc2)cc1`: the activity, negative = inhibition in assay [1] (setting [7]) was 2.72%; in assay [1] (setting [8]), -2.57%. The Potency result in assay [2], in assay [3] and in assay [4] was “inactive” in each case.
For `COc1cc(/C=C/C(=O)N2CCN(CC(=O)N3CCCC3)CC2)cc(OC)c1OC`, the activity, negative = inhibition is 1.12% in assay [1] (setting [5]) and 8.7% in assay [1] (setting [6]). Besides, the Potency result in assay [2] and in assay [4] was “inactive” throughout. Also, in assay [3], the Potency was 10 µM (active).
Turning to `Cc1cc(O)c2ccccc2c1O`, the figures for the activity, negative = inhibition in assay [1] (setting [5]) and in assay [1] (setting [6]) were 7.28% and -10.1%, respectively. Moreover, the Potency in assay [2] is 12.6 µM (active). Moreover, the Potency result in assay [4] was “inactive”.
In the same order, the values of `CCCOC(=O)c1ccc(O)cc1` are 4.05%, 3.75%, “inactive” and “inactive”.
In the case of `CN(C)c1ccc(C(=C2C=CC(=[N+](C)C)C=C2)c2ccccc2)cc1`, the Potency is 11.2 µM (active) in assay [1] (parasite line A); 11.2 µM (active) in assay [1] (parasite line B); 2.24 µM (active) in assay [2]; 11.2 µM (active) in assay [3]; 8.91 µM (active) in assay [4].
For `CN1[C@@H]2CC[C@H]1CC(OC(=O)C(CO)c1ccccc1)C2` (stereo partly drawn), the activity, negative = inhibition in assay [1] (setting [5]) was -2.42%. Also, the Potency entry in assay [2], in assay [3] and in assay [4] was “inactive” each time.
Turning to `CCCCCCCCCCCCCCCC(=O)OC(C)C`, the Potency entry in assay [2], in assay [3] and in assay [4] was “inactive” throughout.
With `Nc1cc(-c2ccncc2)c[nH]c1=O`, the results for the activity, negative = inhibition in assay [1] (setting [5]) and in assay [1] (setting [6]) were 17.9% and 15.4%, respectively. Further, the Potency entry in assay [2] and in assay [4] was “inactive” each time.
For `COC(=O)C1=C(C)NC(C)=C(C(=O)OCC(C)C)C1c1ccccc1[N+](=O)[O-]` (stereo not drawn), the Potency in assay [1] (parasite line A) is 11.2 µM (active); in assay [1] (parasite line B) it was 10 µM (active); in assay [3] it was 3.16 µM (active).
As to `O=C1CN(/N=C/c2ccc(-c3ccc([N+](=O)[O-])cc3)o2)C(=O)N1`, the activity, negative = inhibition in assay [1] (setting [5]) is -11.3%; in assay [1] (setting [6]) it was -1.58%. The Potency entry in assay [4] was “inactive”.
Consider `CCCSc1ccc2nc(NC(=O)OC)[nH]c2c1`, for which the activity, negative = inhibition was -19.4% in assay [1] (setting [7]) and -12.4% in assay [1] (setting [8]). Besides, the Potency result in assay [2], in assay [3] and in assay [4] was “inactive” in each case.
Consider `C=CCN1C(=O)C(CC(C)C)NC1=S` (stereo not drawn), for which the activity, negative = inhibition in assay [1] (setting [5]) was -18.4% and 2.94%; in assay [1] (setting [6]) it was -2.47% and 3.7%. Also, the Potency entry in assay [2], in assay [3] and in assay [4] was “inactive” throughout.
With `Cc1ccc(C(=O)c2ccc(CC(=O)O)n2C)cc1`, the activity, negative = inhibition was -5.58% in assay [1] (setting [7]) and 10.6% in assay [1] (setting [8]). The Potency entry in assay [2], in assay [3] and in assay [4] was “inactive” throughout.
As to `O=C(O)[C@H](O)[C@@H](O)[C@H](O)[C@H](O)CO`, the values for the activity, negative = inhibition in assay [1] (setting [5]) and in assay [1] (setting [6]) were 1.4% and 5.65%, respectively. Besides, the Potency entry in assay [2], in assay [3] and in assay [4] was “inactive” in each case.
As for `CN1[C@@H]2CC[C@H]1CC(OC(c1ccccc1)c1ccccc1)C2` (stereo partly drawn), in assay [2], the Potency result was “inactive”. Further, the Potency in assay [3] was 5.62 µM (active) and 7.08 µM (active).
As to `CCOC(=O)c1ccccc1O`, the activity, negative = inhibition in assay [1] (setting [5]) was 4.06%; in assay [1] (setting [6]) it was 15.6%. Also, the Potency entry in assay [2], in assay [3] and in assay [4] was “inactive” each time.
In the case of `CN1[C@@H](CC(=O)c2ccccc2)CCC[C@H]1C[C@H](O)c1ccccc1`, in assay [1] (setting [5]), the activity, negative = inhibition was -28.5%. Further, the Potency in assay [1] (parasite line B) was 12.6 µM (active); in assay [3] it was 8.91 µM (active); in assay [4], 11.2 µM (active). For the same compound, the Potency entry in assay [2] was “inactive”.
`CCOc1ccc2nc(S(N)(=O)=O)sc2c1`: the activity, negative = inhibition in assay [1] (setting [5]) was -5.98%. For the same compound, the Potency entry in assay [2], in assay [3] and in assay [4] was “inactive” each time.
On to `O=C(CCN1CCN(CCO)CC1)N1c2ccccc2Sc2ccc(C(F)(F)F)cc21`, for which the figures for the Potency in assay [1] (parasite line A) and in assay [3] were 14.1 µM (active) and 7.94 µM (active), respectively. Besides, the Potency result in assay [4] is “inactive”.
As to `Oc1c(Br)cc(Br)c2cccnc12`, the activity, negative = inhibition in assay [1] (setting [5]) is -4.99%; in assay [1] (setting [6]), -18.5%. For the same compound, the Potency entry in assay [2] and in assay [4] was “inactive” in each case.
As for `CN1CCN(c2cc3c(nn2)Oc2ccccc2N3C)CC1`, the activity, negative = inhibition in assay [1] (setting [5]) is 11.3%; in assay [1] (setting [6]) it was 1.64%. Moreover, the Potency entry in assay [2], in assay [3] and in assay [4] was “inactive” each time.
On to `C=CCCCCCCCCC(=O)O`, for which the activity, negative = inhibition in assay [1] (setting [5]) is 5.45%; in assay [1] (setting [6]) it was 15%. Further, the Potency result in assay [2], in assay [3] and in assay [4] was “inactive” throughout.
On to `O=C(O)COc1ccc(C(=O)c2cccs2)c(Cl)c1Cl`, for which the activity, negative = inhibition was 17.6% and 6.75% in assay [1] (setting [5]); 6.94% and 2.12% in assay [1] (setting [6]). Further, the Potency result in assay [2], in assay [3] and in assay [4] was “inactive” in each case.
With `Cc1nc2ccccc2n1Cc1ccc(Cl)cc1`, in assay [1] (parasite line A), the Potency was 12.6 µM (active). The Potency entry in assay [2] was “inactive”.
In the case of `c1ccc2sc(SN3CCOCC3)nc2c1`, in assay [1] (setting [5]), the activity, negative = inhibition is -12.8%. For the same compound, the Potency result in assay [2] and in assay [4] was “inactive” throughout. Also, the Potency in assay [3] was 11.2 µM (active).
For `Clc1ccccc1-c1nc(-c2ccncc2)no1`, the activity, negative = inhibition in assay [1] (setting [5]) was 11.4%; in assay [1] (setting [6]), -1.37%. Also, the Potency entry in assay [2] and in assay [4] was “inactive” in each case. Moreover, in assay [3], the Potency is 10 µM (active).
As to `CCCCC[C@H](O)/C=C/[C@@H]1[C@@H](C/C=C\CCCC(=O)O)[C@@H](O)C[C@H]1O`, the activity, negative = inhibition in assay [1] (setting [5]) is 7.31%; in assay [1] (setting [6]), 11%. The Potency result in assay [2] and in assay [4] was “inactive” in each case.

The values are drawn from PubChem BioAssay (NCATS).
